Assay [1] has as its target Transcription factor E2F1 (Homo sapiens) (UniProt Q01094). Briefly: ATG_E2F_CIS: Attagene CIS-FACTORIAL HepG2 Assay for human E2F Transcription Factor 1 (AID 2282935). The note with it: HepG2 Attagene cis-reporter, E2F reporter RNA transcripts; actives raise or lower the signal. In short, it runs like this:
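Fluorescent RT-PCR products, digested with HpaI for 2 h at 37 C, are separated by capillary electrophoresis. Source RNA comes from transfected HepG2 cultures treated for 24 h.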

The nature of assay [2]: ATG_E_Box_CIS: Attagene CIS-FACTORIAL HepG2 Assay for human Enhancer Box (E-box) (AID 2282936). The note with it: HepG2 E-box cis-reporter transcription, actives raise or lower the signal. In short, it runs like this:
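Fluorescent reporter fragments separated by capillary electrophoresis gave the signal; mRNA came from HepG2 cells transfected with cis-element reporters and treated 24 h. Curves fitted bidirectionally relative to DMSO controls.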

Assay [3] in a line: ATG_M_61_CIS: Attagene CIS-FACTORIAL HepG2 Assay for M61 Transcription Factor (Internal Marker) (AID 2282937). As to conditions: HepG2 Attagene CIS-FACTORIAL M61 internal marker reporter; actives raise or lower the signal. In short, it runs like this:
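This endpoint serves as an internal background control within a multiplexed HepG2 cis-reporter panel. Cells are exposed for 24 h; reporter mRNA is amplified, fluorescently labelled and sized by capillary electrophoresis, with DMSO as negative control.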

Assay [4] in a line: ATG_M_19_CIS: Attagene CIS-FACTORIAL HepG2 Assay for M19 Transcription Factor (Internal Marker) (AID 2282939). The note with it: HepG2 Attagene CIS-FACTORIAL M19 internal marker reporter; actives raise or lower the signal. In short, it runs like this:
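Signals come from fluorescence of labelled reporter-specific PCR fragments resolved by capillary electrophoresis, following 24 h treatment of HepG2 cells transfected with cis-promoter reporter units; activity was fitted in both directions relative to DMSO.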

Assay [5] can be described thus: ATG_ERE_CIS: Attagene CIS-FACTORIAL HepG2 Assay for Estrogen Response Element (ERE) (AID 2282940). As to conditions: HepG2 ERE cis-reporter, Attagene RNA transcript; actives raise or lower the signal. The method in brief:
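Fluorescence of capillary-separated, FAM-labelled reporter cDNA fragments indicates reporter mRNA levels in HepG2 cells exposed to chemicals for 24 h. Transient transfection with cis-regulated units; data fitted in both directions against DMSO.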

Assay [6] is described as follows: ATG_Ets_CIS: Attagene CIS-FACTORIAL HepG2 Assay for human Erythroblast Transformation Specific (ETS) (AID 2282941). The note with it: HepG2 ETS cis-reporter transcription, actives raise or lower the signal. In short, it runs like this:
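Multiplexed reporter transcript profiling: HepG2, 24 h treatment, total RNA to cDNA, PCR, 6-FAM labelling, HpaI cut, capillary electrophoresis. Gain- or loss-of-signal fitted against DMSO.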

Assay [7] has as its target Hepatocyte nuclear factor 3-beta (Homo sapiens) (UniProt Q9Y261). Briefly: ATG_FoxA2_CIS: Attagene CIS-FACTORIAL HepG2 Assay for human Forkhead box A2 (FOXA2) (AID 2282942). The note with it: HepG2 cis-reporter transcription factor activity, 24 h; actives raise or lower the signal. The method in brief:
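Cells: HepG2, transient multiplex reporter transfection. Exposure 24 h. Detection: reporter-specific RT-PCR, fluorescent labelling, restriction digest, capillary electrophoresis. Analysis: bidirectional curve fit, DMSO as negative control.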

Assay [8] in a line: ATG_FoxO_CIS: Attagene CIS-FACTORIAL HepG2 Assay for human Forkhead box O (FoxO) (AID 2282943). As to conditions: HepG2 Attagene cis-reporter, FoxO element, mRNA; actives raise or lower the signal. The method in brief:
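HepG2, transient MRTU transfection (cis element, endogenous TFs). Dose 24 h. TriZol RNA → oligo(dT) RT → PCR → 6-FAM primer extension → HpaI cut → CE. Gain/loss vs DMSO.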

Assay [9] is described as follows: ATG_GATA_CIS: Attagene CIS-FACTORIAL HepG2 Assay for human GATA Binding Protein (AID 2282944). The note with it: HepG2 GATA cis-element reporter, Attagene multiplex mRNA; actives raise or lower the signal. The method in brief:
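After transfecting HepG2 cells with multiple cis-regulated reporter units, chemicals are dosed for 24 h; isolated RNA undergoes RT-PCR and fluorescent labeling before capillary electrophoresis, with activity expressed against DMSO.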

A short description of assay [10]: ATG_EGR_CIS: Attagene CIS-FACTORIAL HepG2 Assay for human Early Growth Response 1 (EGR1) (AID 2282938). As to conditions: HepG2 Attagene CIS-FACTORIAL EGR reporter mRNA; actives raise or lower the signal. In short, it runs like this: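 HepG2, transient MRTU transfection (cis promoters), 24 h compound. RNA → RT (oligo-dT) → PCR → 6-FAM labelling → HpaI cut → CE fluorescence. Bidirectional fit, DMSO baseline.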

The structures appear in SMILES notation. The source made the active and inactive calls. How the source made its calls: active means hit-call score of the fitted dose curve at least 0.9, where 1 is the maximum; inactive means score below 0.9.

These results are taken from PubChem BioAssay (EPA / NIEHS).

Sequence of Hepatocyte nuclear factor 3-beta (Homo sapiens) (Q9Y261 whole entry, looked up): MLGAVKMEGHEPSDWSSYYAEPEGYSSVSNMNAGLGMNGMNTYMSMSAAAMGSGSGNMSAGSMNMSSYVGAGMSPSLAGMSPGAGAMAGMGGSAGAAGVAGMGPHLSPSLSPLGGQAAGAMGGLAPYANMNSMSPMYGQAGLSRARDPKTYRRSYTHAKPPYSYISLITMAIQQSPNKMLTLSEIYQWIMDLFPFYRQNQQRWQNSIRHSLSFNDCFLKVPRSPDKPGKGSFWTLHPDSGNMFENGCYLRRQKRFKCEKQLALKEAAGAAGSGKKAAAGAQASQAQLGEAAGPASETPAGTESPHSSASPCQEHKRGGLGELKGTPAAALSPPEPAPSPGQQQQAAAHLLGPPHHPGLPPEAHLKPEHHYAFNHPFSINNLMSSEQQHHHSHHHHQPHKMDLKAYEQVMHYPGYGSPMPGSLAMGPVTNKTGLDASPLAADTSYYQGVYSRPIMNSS
Sequence of Transcription factor E2F1 (Homo sapiens) (Q01094 whole entry, looked up): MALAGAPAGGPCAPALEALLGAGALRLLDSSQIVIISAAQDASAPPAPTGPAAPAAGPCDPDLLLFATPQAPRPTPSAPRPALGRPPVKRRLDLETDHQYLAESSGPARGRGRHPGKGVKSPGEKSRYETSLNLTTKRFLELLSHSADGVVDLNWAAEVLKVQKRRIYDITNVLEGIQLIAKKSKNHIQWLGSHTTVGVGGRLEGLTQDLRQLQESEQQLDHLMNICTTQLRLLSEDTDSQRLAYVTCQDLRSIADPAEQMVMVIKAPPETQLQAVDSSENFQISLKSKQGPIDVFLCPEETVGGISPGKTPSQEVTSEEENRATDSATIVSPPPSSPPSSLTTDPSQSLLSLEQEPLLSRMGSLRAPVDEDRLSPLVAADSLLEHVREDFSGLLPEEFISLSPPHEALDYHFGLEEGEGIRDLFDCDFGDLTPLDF

For the compound `CCOc1ccc(NC(N)=O)cc1`, the call in [1], in [2], in assay [3], in assay [4], in assay [5] and in assay [6] was inactive. In addition, the compound was called inactive in [7], in [8] and in [9].
For the compound `CCCCOCC(C)O` (stereo not given), the call in assay [1], in assay [2], in assay [3], in assay [4], in [5] and in [6] was inactive. Moreover, the compound was classed as inactive in assay [7], in assay [8] and in assay [9].
For `CCc1occc(=O)c1O`, the outcome in assay [1], in [2], in assay [3], in assay [4], in [7] and in assay [8] was inactive. The compound was called inactive in assay [9].
Regarding `CC(C)CCCCCOC(=O)CS`, the result in assay [1], in assay [2], in [10], in assay [4], in assay [5] and in assay [6] was inactive. Besides, the compound was classed as inactive in assay [7], in [8] and in assay [9].
Regarding `C1CNCCN1`, the outcome in assay [1], in assay [2], in assay [3], in assay [4], in assay [5] and in assay [7] was inactive. For the same compound, the outcome in assay [8] and in assay [9] was inactive.
On to `CC/C=C\C/C=C\C/C=C\CCCCCCCC(=O)OC`, for which the outcome in assay [1], in assay [3], in [4], in assay [6], in assay [7] and in assay [9] was inactive. Besides, the AC50 in [2] is 134 µM (active); in assay [5], 38.9 µM (active); in [8] it was 158 µM (active).
As to `CCC(=O)C1CC(C(C)C)CC=C1C` (stereo not given), the result in assay [1], in assay [2], in [3], in assay [4], in assay [5] and in [6] was inactive. Further, the call in [7], in assay [8] and in assay [9] was inactive.
For `CC(C)C(=O)OCCOc1ccccc1`, the outcome in assay [1], in assay [2], in [3], in assay [4], in [5] and in [6] was inactive. The compound was called inactive in assay [7], in [8] and in [9].
`CC(=O)CCC1=C(C)CCCC1(C)C`: the outcome in [1], in assay [2], in assay [3], in assay [4], in [6] and in assay [7] was inactive. Moreover, the compound was classed as inactive in assay [8] and in assay [9].
As to `CC(=O)CC(=O)Nc1ccccc1C`, the call in assay [1], in assay [2], in assay [3], in [4], in [7] and in [8] was inactive. Besides, the result in assay [9] was inactive.
On to `CCCCCCCCCCCCC`, for which the result in assay [1], in assay [2], in assay [3], in assay [4], in assay [5] and in assay [6] was inactive. In addition, the compound was classed as inactive in assay [7], in assay [8] and in assay [9].
With `CCCCC1C(=O)N(c2ccccc2)N(c2ccccc2)C1=O`, the compound was classed as inactive in assay [1], in assay [2], in assay [3], in [4], in assay [5] and in [7]. The call in assay [8] and in assay [9] was inactive.
Take `Cc1cc(=O)[nH]c(=O)[nH]1`: the compound was called inactive in assay [1], in assay [2], in [3], in [4], in assay [5] and in [7]. Further, the result in assay [8] and in assay [9] was inactive.
As to `O=C(O)CCC(=O)O`, the compound was called inactive in assay [1], in assay [2], in assay [3], in [4], in [5] and in [6]. Besides, the compound was classed as inactive in [7], in assay [8] and in assay [9].
Consider `CCOC(=O)/C=C\C(=O)OCC`, for which the call in assay [1], in assay [2], in assay [3], in [4], in [5] and in assay [6] was inactive. Also, the call in assay [7], in assay [8] and in assay [9] was inactive.
For `C=CCCCCCCCCC=O`, the compound was classed as inactive in assay [1], in [2], in assay [3], in [4], in assay [6] and in [7]. In addition, the outcome in assay [8] and in [9] was inactive. Further, the AC50 in [5] is 88.7 µM (active).
Turning to `CCCCCCCC(=O)OCC`, the compound was classed as inactive in [1], in assay [2], in [3], in [4], in assay [5] and in assay [6]. The compound was called inactive in assay [7], in [8] and in [9].
With `N=C1C=CC(=C(c2ccc(N)cc2)c2ccc(N)cc2)C=C1`, the outcome in assay [1], in [3], in [5] and in assay [7] was inactive. Further, the AC50 was 72.5 µM (active) in assay [2]; 100 µM (active) in [4]; 25.4 µM (active) in assay [6]; 180 µM (active) in assay [8]; 26.2 µM (active) in assay [9].
Turning to `CCCCCCCOC(=O)c1ccc(O)cc1`, the compound was classed as inactive in [1], in assay [3], in assay [4], in assay [6], in assay [7] and in [8]. The compound was classed as inactive in assay [9]. Besides, the results for the AC50 in assay [2] and in [5] were 54.3 µM (active) and 19.3 µM (active), respectively.
Consider `O=C(O)CC(C(=O)O)S(=O)(=O)O` (stereo not given), for which the outcome in assay [1], in assay [2], in assay [3], in assay [4], in [5] and in assay [6] was inactive. Also, the outcome in assay [7], in [8] and in assay [9] was inactive.
For the compound `CN(C)Cc1cc(CN(C)C)c(O)c(CN(C)C)c1`, the compound was called inactive in assay [1], in [2], in assay [10], in [4], in assay [5] and in [7]. The result in assay [8] and in assay [9] was inactive.
On to `CCCC(CC)c1ccccc1` (stereo not given), for which the compound was classed as inactive in assay [1], in assay [2], in [10], in [4], in assay [6] and in [7]. For the same compound, the compound was called inactive in assay [8] and in [9].
As for `CC(C)c1cccc(C(C)C)c1N`, the compound was called inactive in assay [1], in assay [2], in [10], in [4], in assay [5] and in assay [6]. Besides, the compound was classed as inactive in assay [7], in [8] and in assay [9].
Take `CCN(CC)c1cccc(C)c1`: the outcome in assay [1], in assay [2], in [10], in [4], in assay [5] and in [6] was inactive. Further, the compound was called inactive in [7], in [8] and in assay [9].
Turning to `CCC(C)c1ccccc1` (stereo not given), the call in assay [1], in [2], in [10], in assay [4], in assay [5] and in assay [7] was inactive. The compound was classed as inactive in [8] and in [9].
For `CC1=CCC2CC1C2(C)C` (stereo not given), the compound was classed as inactive in assay [1], in assay [2], in assay [10], in assay [4], in [5] and in assay [6]. Moreover, the compound was classed as inactive in [7], in assay [8] and in [9].
Turning to `C=C(C)C(=O)OCCOC(=O)C(=C)C`, the compound was called inactive in [1], in [2], in assay [10], in assay [4], in [5] and in assay [7]. Besides, the outcome in assay [8] and in assay [9] was inactive.
Take `c1ccc(Nc2cccc3ccccc23)cc1`: the AC50 is 33.4 µM (active) in [1]; 46.8 µM (active) in assay [10]; 47.9 µM (active) in assay [4]; 33.4 µM (active) in [6]; 53.2 µM (active) in assay [8]. The result in [2], in assay [7] and in assay [9] was inactive.
As for `O=C(O)C(F)(F)C(F)(F)C(F)(F)C(F)(F)C(=O)O`, the outcome in [1], in [2], in assay [4], in [5], in assay [6] and in [7] was inactive. The outcome in [8] and in assay [9] was inactive.
With `CCOC(=O)OC(=O)OCC`, the compound was classed as inactive in assay [1], in [2], in assay [4], in [5], in [6] and in [7]. Further, the outcome in assay [8] and in [9] was inactive.
